Bioassay records deposited in PubChem BioAssay by Buhrlage Lab, Dana-Farber Cancer Institute and Novartis Institutes for BioMedical Research (Cambridge, Mass).
Most compounds without a hit are left out; they make up all but 12% or so of the library.
USP30 block – human USP30 deubiquitinase inhibition; Q70CQ3; purified USP30, Ub-rhodamine cleavage fluorescence; inhibition, % at 25 µM; 47,000 tested, 5.3% active; AID 1645860
USP28 block – blocks human USP28 ubiquitin-rhodamine cleavage | Q96RU2 | purified USP28, Ub-rhodamine cleavage fluorescence, 30 min | inhibition, % at 25 µM | 47,000 tested, 3% active
Target sequence (Q96RU2 whole entry, looked up): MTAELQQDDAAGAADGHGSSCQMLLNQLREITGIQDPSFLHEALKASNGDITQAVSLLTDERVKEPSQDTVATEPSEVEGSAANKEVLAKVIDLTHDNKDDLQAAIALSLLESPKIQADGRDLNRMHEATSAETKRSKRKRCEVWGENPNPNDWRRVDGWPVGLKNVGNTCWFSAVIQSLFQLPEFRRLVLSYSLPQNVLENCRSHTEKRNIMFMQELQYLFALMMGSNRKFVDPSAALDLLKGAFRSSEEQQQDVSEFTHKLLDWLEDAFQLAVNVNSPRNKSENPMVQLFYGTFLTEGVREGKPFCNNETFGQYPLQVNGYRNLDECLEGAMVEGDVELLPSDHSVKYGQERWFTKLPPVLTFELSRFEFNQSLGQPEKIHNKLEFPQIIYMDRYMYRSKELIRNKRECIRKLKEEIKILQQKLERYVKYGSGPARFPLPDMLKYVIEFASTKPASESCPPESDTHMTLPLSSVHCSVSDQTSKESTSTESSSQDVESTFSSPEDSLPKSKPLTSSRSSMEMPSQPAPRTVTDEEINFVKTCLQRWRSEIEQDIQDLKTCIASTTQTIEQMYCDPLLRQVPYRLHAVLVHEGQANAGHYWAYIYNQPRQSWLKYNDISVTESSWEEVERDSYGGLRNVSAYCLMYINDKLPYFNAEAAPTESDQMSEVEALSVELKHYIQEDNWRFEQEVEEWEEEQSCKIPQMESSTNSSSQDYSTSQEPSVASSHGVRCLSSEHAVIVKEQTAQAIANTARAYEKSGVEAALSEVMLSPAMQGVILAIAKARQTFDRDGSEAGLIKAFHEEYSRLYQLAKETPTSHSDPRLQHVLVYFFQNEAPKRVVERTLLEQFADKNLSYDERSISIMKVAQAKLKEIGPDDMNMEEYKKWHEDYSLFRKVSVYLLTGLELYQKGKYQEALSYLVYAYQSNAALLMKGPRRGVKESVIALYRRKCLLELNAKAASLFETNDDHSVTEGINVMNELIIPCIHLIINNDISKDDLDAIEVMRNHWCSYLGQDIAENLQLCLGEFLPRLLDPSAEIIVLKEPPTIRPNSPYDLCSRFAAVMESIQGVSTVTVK
USP17 block – blocks human USP17 ubiquitin-rhodamine cleavage. purified USP17, Ub-rhodamine cleavage fluorescence, 3 h. 47,000 tested, 6.5% active. inhibition, % at 50 µM
OTUD3 inh – blocks human OTUD3 ubiquitin-rhodamine cleavage; Q5T2D3; purified OTUD3, Ub-rhodamine fluorescence, 2 h; inhibition, % at 25 µM; 47,000 tested, 0.7% active
A number is an active result; n = inactive; x = no result shown. Rule as the data show it: active = inhibition above about 30%; inactive = the rest.

SMILES	USP30 block	USP28 block	USP17 block	OTUD3 inh
CCn1nccc1C1CCCN1S(=O)(=O)c1ccc2c(c1)OCCO2 (centres undefined)	n	n	n	n
O=c1c2[nH]c3ccc(F)cc3c2ncn1Cc1ccc2c(c1)OCO2	n	n	n	n
Cn1c(N)c(C(=O)COc2ccc([N+](=O)[O-])cc2Cl)c(=O)n(C)c1=O	n	n	n	n
O=C1NCC2(CCCN(C(=O)n3ccnc3)C2)Oc2ccccc21 (centres undefined)	n	n	n	n
COc1ccccc1NC(=O)COc1cc(CSc2ncccn2)ncc1OC	n	n	n	n
COc1c(O)c2c(c3cc(C(=O)O)[nH]c13)CCN2C(N)=O	n	n	36.5	n
COc1ccc([C@H]2Oc3cc(OC)cc(O)c3C(=O)[C@@H]2[C@@H]2C(=O)c3c(O)cc(O)cc3O[C@H]2c2ccc(OC)cc2)cc1	n	n	41	n
CCC(=O)Nc1ccc(-c2nc(Cn3cc(C)cn3)c(C)o2)cc1	n	55	n	n
COc1ccc(-c2cc(C(=O)Nc3cccc(C#N)c3)nn2C2CCS(=O)(=O)C2)cc1 (centres undefined)	n	n	38.9	n
COc1cnc(CSc2ccc(C)cc2)cc1OCC(=O)Nc1ccccc1	36	n	n	n
COc1ccc(C(=O)N2CCc3nc(C(=O)Nc4ccccc4)sc3CC2)cc1	n	n	n	n
Cc1ccc(S(=O)(=O)Nc2cccc(-c3nc4cccnc4s3)c2)cc1C	47	n	n	n
CN(C)c1ccc(CCN2CCc3nc4cccnc4cc3C2)cc1	n	n	n	n
O=C1N(Cc2cccc(Cl)c2)CCN1c1ccc2c(c1)CCC2	n	60.8	n	n
O=C(NCCc1ccccc1)c1ccccc1-c1ccccc1C(=O)NCCc1ccccc1	31.6	n	n	n
CC(Nc1ccccc1N1CCOCC1)C(=O)Nc1cc(C(F)(F)F)ccc1N1CCOCC1 (centres undefined)	n	n	n	n
CC1(C)Cc2c(c(N3CCOCC3)nc3sc4c(NCCCN5CCOCC5)ncnc4c23)CO1	n	n	n	n
CCCc1cc(C2CCCN2C(=O)c2cc(-c3ccco3)on2)no1 (centres undefined)	n	n	47	n
COc1ccccc1NC(=O)c1oc2ccccc2c1NC(=O)c1ccccc1Cl	n	n	n	n
Cc1nc(-c2cc(S(=O)(=O)N3CCCC3)cn2C)sc1C(=O)N1CCCC1	n	n	n	n
Cc1ccc(NC(=O)CCc2ccc3nc[nH]c3c2)cc1F	n	35	n	n
COc1ccc2cc3c(nc2c1)OC(=O)N(CCc1cccc(F)c1)C3	n	n	56	n
COc1ccccc1N/C=C/c1onc(-c2c(F)cccc2Cl)c1C#N	n	n	x	n
COc1ccc(CCNC(=O)C2CCCN(S(=O)(=O)N3CCC(C)CC3)C2)c(OC)c1 (centres undefined)	33	n	n	n
CC(=O)c1c(C)[nH]c(C(=O)N2CCN(Cc3ccc4c(c3)OCO4)CC2)c1C	n	n	n	n
SMILES	USP30 block	USP28 block	USP17 block	OTUD3 inh
O=C(Nc1cccc(Cl)c1)c1cc(-c2cccnc2)n[nH]1	47	55	83	n
O=C(Cn1c(=O)n(CCC(=O)N2CCc3ccccc3C2)c(=O)c2ccccc21)NCc1ccccc1Cl	53	49	77	n
COC(=O)c1ccc(NC(=O)c2cccc3c2SCCC3=O)cc1	n	n	36	n
O=C(NC1CCCCCC1)c1nc(-c2ccc3cc[nH]c3c2)no1	n	n	n	n
CSc1ccccc1C(=O)Nc1c(C(N)=O)oc2ccccc12	n	30	n	n
COc1ccc2c(c1)c(=O)c(C(=O)c1ccc(Cl)cc1)cn2CC(=O)Nc1ccc(Cl)cc1	n	n	n	n
Cc1nc(NC2CCCCC2)cc(-c2ccc(F)cc2)n1	n	n	n	n
CCCCCn1c(=O)[nH]c2cc(C(=O)NCCN3CCC(Cc4ccccc4)CC3)ccc2c1=O	44	n	n	n
CC1OC2CC(=O)OC2C2=C1C(=O)c1c(O)cccc1C2=O (centres undefined)	n	56.4	93.8	45.0
O=C(Cn1cnc2c(sc3ccccc32)c1=O)Nc1ccc(F)c(F)c1	n	n	n	n
Cc1ccc(C)c(NC(=O)N2CCC(c3nc4ccncc4n3C)C2)c1 (centres undefined)	n	n	n	n
COc1ccccc1NC(=O)N1CCCC1c1nc(-c2cccc(Cl)c2)no1 (centres undefined)	40	n	n	n
Cc1ccc(S(=O)(=O)N2CCC(n3cnc4ccc(C)cc4c3=O)CC2)cc1	35.2	n	n	n
O=C(N1CC[C@H](c2ccccc2)[C@H]2NCCCC[C@H]21)C1(c2ccccc2)CC1	n	n	n	n
O=C(NC1CC1)c1cc(-c2ccco2)nc2onc(-c3ccccc3)c12	n	n	31	n
O=C(c1cc(C2CC2)[nH]n1)N1CCn2c(nnc2-c2ccccc2)C1	n	n	n	n
CCC(=O)c1cc(F)ccc1OCC(=O)Nc1cc(S(=O)(=O)N(C)C)ccc1OC	n	n	n	n
O=C(CN1C(=O)CC(c2ccccc2)S(=O)(=O)c2ccccc21)Nc1ccccc1F (centres undefined)	n	n	n	n
CCNC(=O)c1cc2nc(N(C)C)n(-c3ccccc3)c2s1	n	n	38	n
O=C(Cn1ncc2c1-c1ccccc1OC2)Nc1ccc(F)c(Cl)c1	35.2	n	n	n
CCCOc1ccc(C2CN3C(=O)CN(CCN4CCOCC4)C(=O)[C@]3(C)c3[nH]c4ccccc4c32)cc1OCC (some centres undefined)	n	n	n	n
N#Cc1ccccc1NC(=O)CN1CCCc2ccccc21	n	n	n	n
CSc1nc2ncc3c(=O)n(CCc4ccccc4)ccc3n2n1	44.1	n	62.2	n
CCCCCCCCCCCC[C@@]1(C(=O)O)OC(=O)[C@@H](O)[C@@]1(O)C(=O)O	41.4	n	n	n
O=C(c1cnn(-c2ccc([N+](=O)[O-])cc2)c1C1CCNCC1)N1CCN(c2ncccn2)CC1	n	n	n	n
SMILES	USP30 block	USP28 block	USP17 block	OTUD3 inh
CCOC(=O)N1CCC(NC(=O)c2cn(-c3ccc(C)cc3)nn2)CC1	x	x	60	n
O=C(c1cccc2ncccc12)N1CCNCC1c1ccccc1 (centres undefined)	n	n	n	n
COCCn1ccc2nc(C)c(C(=O)Nc3ccc4c(c3)OCCO4)cc2c1=O	36	n	51	n
O=C(c1ccnc(N2CCCC2)c1)N1CCOC2(CC=CCN(Cc3ccccc3)C2=O)C1 (centres undefined)	n	n	n	n
Cc1ccc(Cn2c(C(=O)O)c(CNCc3ccco3)c3ccccc32)cc1	n	n	35	n
Cc1ccc(-n2c3c(c(=O)[nH]c2=O)CN(C2CCCCC2)CN3)cc1	n	n	n	n
O=C(NC1CC1)c1cc(-c2ccn(C3CCCC3)n2)n2ccccc12	n	n	n	n
CN(C)c1ccc(-c2noc(C(=O)NCc3ccncc3)n2)cc1	31	n	n	n
CCCn1c(=O)n(CC(=O)c2ccccc2F)c2c(C(N)=O)nc(-c3ccco3)nc21	n	n	61.9	n
